Source: PubChem (several laboratories)
An excerpt weighted towards active compounds, which were near 1.9% of everything screened.
S1P4 antagonist: S1P4 receptor antagonists, primary screen, cell-based. S1P4-expressing cells, antagonist mode, reporter read-out. inhibition, % at 4.98 µM. actives 0.26% (n = 220,000). AID 1510, 2009; in the data active means inhibition above about 29%;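 further: 0% = wells stimulated with agonist and 100% = vehicle wells without agonist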
EP2 modulator: EP2 receptor modulators, cAMP readout, primary screen, cell-based, HTRF cAMP, PGE2 stimulation; Prostaglandin E2 receptor EP2 subtype (Homo sapiens), P43116; EP2-expressing cells, cAMP HTRF FRET, PGE2 co-stimulation; induction, % at 25 µM; actives 0.83% (n = 260,000); AID 940, 2007;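 active means compounds whose cAMP rise, as percent of the full-agonist control response, exceeds 60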;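 further: rat C6 glioma line stably carrying human EP2 under a CMV promoter; the protocol text gives 20 µM as final concentration; 100% = response of wells given 1 µM PGE2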
PGE2 EP2 inh: human EP2 receptor antagonists, primary screen, TR-FRET cAMP, C6 glioma cells; Prostaglandin E2 receptor EP2 subtype (Homo sapiens), P43116; C6 glioma cells expressing human EP2; cells stimulated with saturating PGE2; inhibition, % at 25 µM; actives 0.52% (n = 260,000); AID 1422, 2008;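 active means percent inhibition above 40 after rounding to a whole number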;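 further: rat C6 glioma host cells with rolipram phosphodiesterase inhibitor present; the protocol text gives 20 µM as final concentration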
S1P3 antag-1: S1P3 receptor antagonists, primary screen, cell-based | actives 0.27% (n = 170,000) | AID 485, 2006 | inhibition, % at 4.98 µM | CHO S1P3 NFAT-BLA reporter, FRET fluorescence, antagonist mode;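 active means inhibition above the plate cutoff, the mean inhibition of test wells on that plate plus 3 SD, cut at about 28% in these data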;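 further: cells challenged with S1P at its EC80 of 0.8 µM; blue over green emission ratio from cleaved BLA substrate after 4 h stimulation; 0% = S1P-stimulated wells and 100% = unstimulated DMSO-only wells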
Target sequence (Q99500 whole entry, looked up): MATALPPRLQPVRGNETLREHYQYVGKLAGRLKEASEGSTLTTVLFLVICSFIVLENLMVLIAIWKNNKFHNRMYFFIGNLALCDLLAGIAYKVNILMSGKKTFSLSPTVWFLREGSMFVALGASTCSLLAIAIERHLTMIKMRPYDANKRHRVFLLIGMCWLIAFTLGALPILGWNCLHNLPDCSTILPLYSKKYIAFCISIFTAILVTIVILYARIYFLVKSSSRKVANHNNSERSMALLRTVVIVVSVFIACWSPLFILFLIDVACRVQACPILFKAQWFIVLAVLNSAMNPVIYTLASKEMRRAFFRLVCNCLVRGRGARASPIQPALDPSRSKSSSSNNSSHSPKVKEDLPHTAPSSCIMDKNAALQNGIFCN
Pf gamet viab: late stage P. falciparum gametocyte viability inhibitors, primary screen, ATP luminescence, HTS. AID 743093, 2013. actives 0.065% (n = 150,000). inhibition, % at 10.9 µM. P. falciparum stage V gametocytes, 24 h;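 active means inhibition above the mean plus 3 SD of compounds within the control limits, set per campaign, cut at about 38% in these data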;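 further: 0% = DMSO wells and 100% = medium only without gametocytes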
S1P4 agonist: S1P4 receptor agonists, primary screen, cell-based; S1P4-expressing cell line, agonist reporter assay; activation, % at 4.98 µM; actives 0.35% (n = 220,000); AID 1509, 2009; in the data active means activation above about 11%;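 further: 0% = DMSO vehicle and 100% = reference agonist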
S1P3 antag-2: S1P3 receptor antagonists, retest, confirmation, cell-based. shares compounds with S1P3 antag-1. CHO S1P3 NFAT-BLA reporter, FRET, antagonist mode. inhibition, % at 4.98 µM. actives 30% (n = 240). AID 1429, 2008;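 active means inhibition above the hit threshold that was computed for the earlier primary screen, cut at about 30% in these data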;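 further: 0% = S1P-stimulated wells and 100% = unstimulated DMSO-only wells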
EP2 confirm: cAMP induction in EP2, EP4, beta2-AR and parental cells, confirmation, counter-screen for EP2 modulator project, cell-based, five parallel assays, C6 glioma, HEK293. shares compounds with EP2 modulator. cAMP HTRF induction; plus low (about EC15) PGE2 agonist. calls only at 20 µM (by protocol). actives 47% (n = 1,300). AID 1080, 2008;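 active means cAMP induction above 50% in the main assay while under 30% in all four parallel counter assays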;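 further: rat C6 glioma cells stably expressing human EP2 receptor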
S1P4 antag conf: S1P4 receptor antagonists, human, confirmation, cell-based; shares compounds with S1P4 antagonist; S1P4-expressing cell line, antagonist mode, reporter read-out; inhibition, % at 4.98 µM; actives 71% (n = 520); AID 1524, 2009; in the data active means inhibition above about 30%
S1P1 antagonist: S1P1 receptor antagonists, human, counter-screen for S1P4 antagonist project, cell-based; shares compounds with S1P4 antagonist; cell-based S1P1 antagonist counterscreen, inhibition; inhibition, % at 4.98 µM; actives 37% (n = 520); AID 1564, 2009; in the data active means inhibition above about 40%;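 further: receptor stimulated with S1P near its EC80; 0% = agonist stimulated wells and 100% = vehicle only wells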
Active calls of the source: *; i = inactive; x = not tested or not shown; + = active, no number; ! = a repeat was not active.

SMILES	S1P4 antagonist	EP2 modulator	PGE2 EP2 inh	S1P3 antag-1	Pf gamet viab	S1P4 agonist	EP2 confirm	others
C[C@]12CCC(=O)C=C1CCC1C2CC[C@@]2(C)C1CC[C@@H]2O (stereo partly specified)	x	73*	4	x	x	x	+
Cc1cccc(C2=NCC(=O)Nc3sc4c(c32)CCCC4)c1	x	9	5	x	x	x	x
CCCCn1c(=O)c(C(=O)NCc2ccco2)c(O)c2ccccc21	3	67*	5	-4	-11	-1	+
C[C@H]1CCC/C=C/C2C[C@H](O)CC2[C@H](O)/C=C/C(=O)O1 (stereo partly specified)	51*	16	17	46*	x	-1	x	S1P3 antag-2=16;S1P4 antag conf=97*;S1P1 antagonist=28
Cc1nc2ccc(NC(=O)CN3CC=C(c4ccc(C)o4)CC3)cc2[nH]1	x	-96	x	x	x	x	x
CC[C@H]1C(=O)OC[C@@H]1Cc1cncn1C	x	13	6	x	x	x	x
CN(C)CCN(C(=O)Cc1ccc2c(c1)CCC2)C1CCN(C)CC1	x	-38	7	x	x	x	x
O=C(c1ncoc1-c1ccc(F)cc1)N1CC2CC(C1)c1cccc(=O)n1C2 (stereo unspecified)	x	-17	4	x	x	x	x
COc1ccc(N=Cc2c(O)n(-c3ccc(C)cc3)c(=O)[nH]c2=O)cc1	-10	-16	4	30*	36	2	x	S1P3 antag-2=-11
CC[C@@H]1C(=O)OC[C@@H]1Cc1cncn1C	-19	80*!	16	-9	x	1	i
COc1ccc(Cc2nccc3cc(OC)c(OC)cc23)cc1OC	-18	4	15	29*	x	3	x	S1P3 antag-2=16
Nc1ccc(Cl)cc1C(=O)c1ccccc1Cl	-2	67*	13	-1	-31	3	+
Cc1[nH]c2ccc(F)cc2c1CC(=O)N(CCN(C)C)Cc1ccccc1F	x	-81	5	x	x	x	x
COc1ccc(OCC(=O)N2CCN(Cc3ccc(OC)c(OC)c3)CC2)cc1	x	13	7	x	x	x	x
O=C1NC(=O)N(c2ccc3c(c2)OCO3)C(=O)/C1=C/c1ccsc1	3	-34	4	-24	7	2	x
CN(C(=O)CN1C2CCC1CC(O)(c1ccccn1)C2)C1CCCCC1 (stereo unspecified)	x	3	x	x	x	x	x
CC(=O)C1CC[C@H]2C3CC[C@H]4C[C@H](O)CC[C@]4(C)C3CC[C@]12C (stereo partly specified)	x	50	19	x	x	x	i
C=Cn1ncc(CN(CCc2ccccc2)Cc2cccs2)c1C	x	60	3	x	x	x	x
O=c1c2ccccc2nc(-c2ccccc2)n1-c1ccccc1	8	21	3	-14	-5	-1	x
CCC(Oc1ccccc1F)C(=O)N1CCC(C(C)=O)(c2ccccc2)CC1 (stereo unspecified)	x	6	6	x	x	x	x
